# Results taken from article PMC5836133, “The intracellular immune receptor Rx1 regulates the DNA-binding activity of a Golden2-like transcription factor”.
# Over roughly 16,000 sequences, “e-score” has its median near -0.044; the highest 2% begin near 0.38. The entries come from a sample that favours the highest values as a whole.
# Molecular target: T1, GST-NbGlk1(82-244) (Nicotiana benthamiana)
# T1 chain: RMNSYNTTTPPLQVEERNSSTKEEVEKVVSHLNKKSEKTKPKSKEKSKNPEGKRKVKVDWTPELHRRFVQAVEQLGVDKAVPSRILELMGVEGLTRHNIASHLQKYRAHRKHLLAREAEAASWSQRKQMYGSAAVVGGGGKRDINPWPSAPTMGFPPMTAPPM
# Assay: protein-binding microarray; NbGlk1 is a Golden2-like transcription factor of Nicotiana benthamiana; high values mean tight binding
# Details: protein: recombinant; tags: GST (pTH6838); dsDNA, one strand shown
row,Sequence,binding signal [E-score]
1,AAGATCAG,0.222 ± 0.0847
2,AGAATCGC,0.377 ± 0.00979
3,AATATTGA,0.222 ± 0.0953
4,ATCTAGTA,0.316 ± 0.0615
5,AAAAATAT,0.3 ± 0.0471
6,ATTCTCGA,0.308 ± 0.0153
7,CAGATACG,0.391 ± 0.0206
8,CAAATCTC,0.426 ± 0.0426
9,ATTCCTAA,0.236 ± 0.0111
10,ATCGCGAT,0.4239 ± 0.000981
11,ATATCGCA,0.355 ± 0.0163
12,AATTTAGA,0.251 ± 0.0537
13,ATAGTAAT,0.315 ± 0.0567
14,ATCTAGAG,0.238 ± 0.0882
15,AGATCTCC,0.441 ± 0.0151
16,ATTCTCCG,0.338 ± 0.0548
17,AATCCATG,0.381 ± 0.0124
18,AATCACAA,0.346 ± 0.0519
19,AATCTTAC,0.375 ± 0.0424
20,CAGATCCC,0.266 ± 0.0242
21,AAATCAAA,0.309 ± 0.0265
22,ATTGCACC,0.222 ± 0.00533
23,ATTCCTTG,0.228 ± 0.115
24,AATCATCT,0.205 ± 0.0194

row,Sequence,binding signal [E-score]
1,AATCGATT,0.353 ± 0.0155
2,AAATCGCG,0.4246 ± 0.00159
3,ATTCCCCC,0.37 ± 0.0231
4,AATCTTCT,0.41 ± 0.0267
5,ACTGAATA,0.204 ± 0.00699
6,ATTCTCGC,0.232 ± 0.00302
7,AAAATCGC,0.405 ± 0.00862
8,ATTAGATA,0.304 ± 0.0251
9,AATAATAT,0.259 ± 0.0722
10,AATCCCCA,0.346 ± 0.00463
11,AATCCACC,0.382 ± 0.0151
12,ATCCTGAG,0.23 ± 0.00887
13,ATTACCTG,0.213 ± 0.0963
14,CAATCTAC,0.341 ± 0.0196
15,AGATTTCA,0.467 ± 0.0101
16,AGGAATCC,0.422 ± 0.0123
17,ATCTCACC,0.317 ± 0.00666
18,AAGAAATC,0.443 ± 0.00563
19,CAATCAGA,0.206 ± 0.101
20,ATCCTATC,0.258 ± 0.104
21,ATCTCCCC,0.301 ± 0.0229
22,AATCACCA,0.26 ± 0.00706
23,AGAATCGA,0.342 ± 0.0111
24,ATTCCGGA,0.232 ± 0.0263

row,Sequence,binding signal [E-score]
1,AATCGACT,0.263 ± 0.0439
2,ACCAGATC,0.2 ± 0.124
3,AATCTTGA,0.3773 ± 0.0026
4,AAATCGAC,0.341 ± 0.00515
5,ACGATTCT,0.362 ± 0.0226
6,AATTTGCG,0.223 ± 0.0644
7,ATCCAATA,0.324 ± 0.0209
8,AGATCTAA,0.303 ± 0.0304
9,CAAATTTC,0.232 ± 0.00396
10,ACGCGAAT,0.244 ± 0.0302
11,ATTGCGTA,0.367 ± 0.0361
12,AATGGATA,0.3 ± 0.0974
13,AAGATACT,0.2834 ± 0.00149
14,ACAGATAC,0.276 ± 0.00718
15,AAAATCCG,0.446 ± 0.00893
16,AAATCGAT,0.336 ± 0.0651
17,ATCGCGTG,0.304 ± 0.0178
18,AGATTGTA,0.3324 ± 0.00276
19,AAATACGT,0.267 ± 0.0537
20,AGGATCCG,0.26 ± 0.0521
21,AATCCTAA,0.395 ± 0.0218
22,ATCTTCTC,0.311 ± 0.013
23,AAGATTCT,0.4522 ± 0.000701
24,AATATATA,0.27 ± 0.0135

row,Sequence,binding signal [E-score]
1,CAGATCTC,0.423 ± 0.0294
2,AAGATTCA,0.205 ± 0.0308
3,ATCGGATC,0.275 ± 0.0422
4,AATTACGT,0.26 ± 0.0756
5,AATCTGTA,0.414 ± 0.00915
6,AATCGCCT,0.225 ± 0.129
7,ATTTCCGC,0.333 ± 0.0224
8,ATTCCACC,0.235 ± 0.0237
9,ATCGGGAA,0.276 ± 0.0291
10,AATCCAGA,0.349 ± 0.0199
11,ATATCTGC,0.438 ± 0.0129
12,ATATTATA,0.279 ± 0.00302
13,ATATGCAA,0.29 ± 0.0125
14,AGTTGGAT,0.269 ± 0.0791
15,AATCTCTA,0.3774 ± 0.00278
16,AAGATTGT,0.297 ± 0.0412
17,ATACAAAA,0.251 ± 0.0113
18,AATCGCTG,0.234 ± 0.00581
19,ATATTTTC,0.363 ± 0.0153
20,ACAAATAT,0.313 ± 0.0317
21,ATATCCCG,0.317 ± 0.0686
22,ACGGATAT,0.381 ± 0.03
23,ATTACGTC,0.277 ± 0.0973
24,AAATCTGC,0.4558 ± 0.00312

row,Sequence,binding signal [E-score]
1,ATCAGCGA,0.229 ± 0.0488
2,AAAGTATC,0.243 ± 0.0118
3,CAATCCCA,0.279 ± 0.00457
4,AAGGGAAT,0.259 ± 0.00401
5,AGAATAAT,0.206 ± 0.0577
6,ACTCAGAT,0.255 ± 0.0118
7,ATATCTAA,0.417 ± 0.0517
8,AATCTAAA,0.403 ± 0.0351
9,AGATCGCA,0.396 ± 0.016
10,AATCCTCA,0.376 ± 0.0245
11,ATTTAAAG,0.222 ± 0.0214
12,AGGAAGAT,0.276 ± 0.00329
13,ATCTCTAG,0.294 ± 0.0244
14,AGATATCT,0.48 ± 0.00495
15,ACATATCC,0.214 ± 0.0275
16,ATATCCCA,0.3708 ± 0.000904
17,ACGGGAAT,0.324 ± 0.00778
18,ACGGATCT,0.265 ± 0.053
19,AGGGAGAT,0.281 ± 0.00745
20,AAATATGA,0.226 ± 0.0549
